A selection: hits, their analogues and other compounds. The true share with any hit is near 7.9%.
KB-V1 MDR tox: KB-V1 MDR subline cytotoxicity; Potency, µM (top dose mostly 46.1 µM), most hits filed as cytotoxic; actives 3.4% (n = 400,000); AID 1347076; KB-V1 MDR cells viability, CellTiter-Glo, 72 h; further: on the % scale 0 is the no-effect control and ±100 the full control effect; nearly all actives have a fitted effect of over 60% in size
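Cytotoxicity toward P-gp-expressing KB-V1 cells was determined as loss of CellTiter-Glo luminescence after 72 h at 37 degrees C. Compounds were tested in quantitative HTS format across a concentration range, with curves fitted to normalized data.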
KB-3-1 tox: kills parental KB-3-1 adenocarcinoma cells; KB-3-1 viability, CellTiter-Glo ATP luminescence, 72 h; Potency, µM (top dose mostly 46.1 µM), hits mostly cytotoxic; actives 1.4% (n = 400,000); AID 1347075; further: on the % scale 0 is the no-effect control and ±100 the full control effect; nearly all actives have a fitted effect of over 60% in size
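Cells are dispensed, compounds pinned in, plates held at 37 °C for 72 h, then CellTiter-Glo is added and luminescence read after 10 minutes. Cell line: parental KB-3-1 in phenol-red-free DMEM, 10% FBS.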
HT1080NT lethal: kills 2HG-producing HT-1080-NT fibrosarcoma cells. HT-1080-NT fibrosarcoma viability, CellTiter-Glo ATP luminescence, 48 h. Potency, µM (highest dose often 46.1 µM), for the others: at the highest dose activity, negative = less viability, actives largely listed as cytotoxic. actives 1.6% (n = 360,000);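 further: NT is the 2HG producing partner of a matched IDH1 knockdown line; 0% = DMSO-treated cells and -100% = media-only wells without cells; nearly all actives have a fitted effect of over 55% in size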
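A 48-hour cytotoxicity screen used HT-1080-NT cells plated 2 hours before compound delivery. ATP-based CellTiter-Glo luminescence measured viability, normalized to DMSO and no-cell controls.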
MCF10A rereplic: DNA re-replication induction in MCF 10a cells; Potency, µM (top dose mostly 46.1 µM), for the others: top-dose activity, positive = re-replication, actives largely listed as activators; AID 624296; MCF 10A DNA re-replication, Hoechst nuclear intensity, 48 h; actives 2.9% (n = 350,000); further: % of control where 0% means no effect; nearly all actives have a fitted effect of over 50% in size
SW480 rerep: DNA re-replication induction in SW480 cells; Potency, µM (series often up to 46.1 µM), inactives show at the highest dose re-replication activation, most hits filed as activators; SW480 DNA re-replication, Hoechst DNA content imaging, 48 h; actives 1.8% (n = 340,000); further: % of control where 0% means no effect; nearly all actives have a fitted effect of over 55% in size
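Per well, 250 cells were exposed to pinned compound for 48 hr. Nuclear DNA was visualised with Hoechst (40 min, 37 C) and total object intensity recorded by fluorescence scanning.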
HT1080 IDH1KD tx: HT-1080 IDH1 knockdown cell toxicity (counter line); HT-1080 IDH1 knockdown viability, ATP luminescence, 48 h; Potency, µM (top dose mostly 46.1 µM), inactives show at the highest dose activity, negative = toxicity, most hits filed as cytotoxic; actives 2% (n = 360,000); AID 686971;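 further: 0% = DMSO wells and -100% = cell-free medium wells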
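Knockdown cells (IDH1KD HT-1080) received compounds 2 h after plating at 750 cells/well and were kept 48 h at 37 °C in 5% FBS RPMI. A CellTiter-Glo luminescence read gave % activity for curve fitting.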
* hit, by the source's call; i = inactive; u = inconclusive; x = no result given; [ ] = another dose, or the depositor's remark. The call rests on the fitted dose curve; in most records, active means well fitted curve in the direction sought with a large enough effect; inconclusive means small, poorly fitted or top-dose-only effect, or another doubt; inactive means no such curve, though single readings can be large; an effect the other way counts as inactive or inconclusive. Potency means the concentration at half of the fitted maximal effect.

SMILES	KB-V1 MDR tox	KB-3-1 tox	HT1080NT lethal	MCF10A rereplic	SW480 rerep	HT1080 IDH1KD tx
CC(=O)c1ccc(S(=O)(=O)NCCCC(=O)N(C)Cc2ccc3c(c2)OCO3)cc1	i	i	5%	2%	-27%	-5%
COc1ccc(CNc2nc(SCC(=O)NCc3ccco3)nc3ccccc23)cc1	6.5µM*	i	5%	20%	-1%	u
Cc1ccc(-c2c(C(=O)N3CCN(c4cccc(C)c4C)CC3)oc(=O)c3ccccc23)cc1	i	i	x	x	x	x
CC(C)c1ccccc1NC(=O)Cn1cnc2c1c(=O)n(C)c(=O)n2C	i	i	x	x	x	x
Cc1cccc(/C=N/NC(=O)c2ccc(NC(=O)c3ccc(F)cc3)cc2)n1	i	i	-23%	21µM*	-30%	-24%
COC(=O)c1ccc(C2N=C(c3cccs3)CC(c3ccccc3O)N2)cc1 (stereo unspecified)	i	i	u	18µM*	u	u
O=S(=O)(c1ccc(NC(=S)N/N=C/c2c3ccccc3cc3ccccc23)cc1)N1CCOCC1	u	3.7µM*	u	u	13µM*	u
O=C(NCC(c1ccco1)N1CCc2ccccc21)C(=O)Nc1ccccc1 (stereo unspecified)	i	i	-14%	12%	-476%	-4%
O=C(Nc1ccccc1OC(=O)c1ccccc1)c1ccccc1	i	u	u	u	u	15µM*
O=C(COCc1cc(-c2ccc(F)cc2)on1)Nc1cccc(C(F)(F)F)c1	i	i	x	x	x	x
COC(=O)c1cccc(NS(=O)(=O)c2ccc(OC)cc2)c1C	9.2µM*	8.2µM*	12µM*	5.8µM*	u	-23%[9.24 µM]
O=[N+]([O-])c1ccc(C=NNc2ccc(S(=O)(=O)O)cc2)cc1	i	i	1%	1%	-2%	6%
CCOC(=O)c1sc(NC(=O)CCN2CCN(C)CC2)c(C(=O)OCC)c1C	i	i	21µM*	23%	23%	u
CCN(CC)C(c1ccc(F)cc1)c1nnnn1C1CCCCC1 (stereo unspecified)	i	i	2%	2%	-14%	1%
Cc1ccc(C(=O)N2CC(=O)Nc3ccc(F)cc3C2c2ccccc2)cc1[N+](=O)[O-] (stereo unspecified)	15µM*	i	-14%	1%	1%	-21%
N#Cc1c(-c2cccnc2)c2c([nH]c1=O)-c1ccccc1OC2	i	i	16%	15µM*	2.6µM*	10%
O=C(CN1C(=O)NC2(CCCCC2)C1=O)Oc1ccc2ccc(=O)oc2c1	i	i	4%	u	10µM*	0%
Cc1cc(C)c(NC(=O)CSc2nnc(Cc3cccn3C)n2-c2ccc(F)cc2)c(C)c1	23µM*	i	-9%	19%	0%	-12%
O=C(Nc1ccc2c(c1)OCCO2)c1ccccn1	u	18µM*	u	3%	1%	u
COCC1CCN(C(=O)c2oc3c(F)cccc3c2C)C1 (stereo unspecified)	i	i	14%	0%	u	13%
CCOc1ccccc1CN(Cc1ccco1)S(=O)(=O)c1ccc(-n2cnnn2)c(OC)c1	u	u	u	u	8.2µM*	u
Cc1ccc(S(=O)(=O)N2CCC(C(=O)OC(C)C(=O)N(C)c3ccccc3)CC2)cc1C (stereo unspecified)	u	i	-3%	u	2%	0%
COc1ccc(NS(=O)(=O)c2ccc(C)c(C(=O)NCC(c3ccco3)N3CCCCC3)c2)cc1 (stereo unspecified)	i	i	0%	u	-2%	2%
CN1CCCC1CCNc1ncnc2ccc(-c3ccc4c(c3)OCO4)cc12 (stereo unspecified)	u	i	x	x	x	x
CCN1CCCC1CNC(=O)c1cc([N+](=O)[O-])c(N(C)C)cc1OC (stereo unspecified)	i	i	5%	u	u	5%
SMILES	KB-V1 MDR tox	KB-3-1 tox	HT1080NT lethal	MCF10A rereplic	SW480 rerep	HT1080 IDH1KD tx
O=C(CSC1=NS(=O)(=O)c2ccccc2N1)NCc1ccc(F)cc1	i	i	-4%	-2%	-6%	-6%
COc1ccccc1NC(=O)Cc1nnc(SCC(=O)c2ccc(F)cc2)n1C	i	i	6%	-8%	-24%	-7%
C=CCn1c(SCc2nc3ccccc3[nH]2)nnc1-c1cccc(OC)c1	3.7µM*	i	-17%	8%	-14%	-7%
CCNC(=O)/C(C#N)=C/c1c(N(Cc2ccccc2)Cc2ccccc2)nc2ccccn2c1=O	2.9µM*	u	23µM*	12%	-158%	u
COc1cccc2c3c(c(C)nc12)CCN3c1ccccc1	u	i	u	0%	1%	u
CNC(=O)OCc1nc(SSC(C)(C)C)n(C)c1COC(=O)NC	i	u	u	2.9µM*	4.1µM*	18µM*
C#CCN(C[C@H]1[C@H](OC(=O)NCc2ccccc2F)[C@H](OC(=O)NCc2ccccc2F)C[C@@H](C(=O)OC)[C@H]1C(=O)OC)S(=O)(=O)c1ccc(C)cc1	i	i	-2%	x	x	-4%
CC(Sc1nnc(-c2ccccc2F)n1C)C(=O)NC1CCCCC1 (stereo unspecified)	i	i	0%	16%	11%	-2%
COc1ccc(C2=NOC(C)(c3nnc(-c4ccccc4)o3)C2)cc1 (stereo unspecified)	i	i	6%	-20%	-2%	3%
Fc1ccccc1NC(=S)NN(Cc1ccccc1)c1ccccc1	i	i	11µM*	-13%	u	u
Cc1nc2c3cc(F)ccc3n(CCN3CCCCC3)c2s1	i	u	21µM*	23µM*	u	u
Nc1nc(N)nc(-c2cccc(Cl)c2)n1	i	i	5%	11%	-13%	8%
CN(C)CCCN(C(=O)CCOc1ccccc1)c1nc2ccc(F)cc2s1	i	i	18µM*	u	u	21µM*
Cc1cc(C)c2c(n1)sc1c(=O)n(-c3ccccc3C(F)(F)F)nnc12	i	u	x	x	x	x
Cc1ccc(-c2cc(-c3ccccc3Cl)[nH]n2)c(O)c1	i	i	u	6%	16%	11µM*
O=C(O)c1cc(S(=O)(=O)O)cc(Nc2c3ccccc3nc3ccccc23)c1O	i	i	13%	-15%	5.2µM*	0%
CCCC12CN3CC(CCC)(CN(C1)C3c1ccccc1)C2=O (stereo unspecified)	i	i	x	x	x	x
CCOc1ccccc1N(CC(=O)Nc1ccccc1F)S(=O)(=O)c1ccccc1	u	i	-13%	0.58µM*	u	-11%
CCCOc1cc(C)c(S(=O)(=O)N2CCOCC2)cc1C	x	x	x	5%	-1%	x

Assay outcomes from PubChem BioAssay.
